Experimental findings from PubChem BioAssay are described below.

“And” between values parts separate entries of the source, which are not always exact repeats. Equal values may be shown once. Some compounds were tested as several samples or in several runs, with calls that do not always agree. The source made the active and inactive calls.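 Rule for the calls, unless noted: active = thallium flux through the channel raised or lowered by more than 3 SD from vehicle-only wells, actives on both sides; inactive = the rest.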

By viability is commonly meant the share of living cells, or the viability signal relative to a control. In general, inhibition refers to the drop in the measured response relative to a control, in per cent.

A short description of test [1]: P. berghei load reduction in hepatocytes – cell-based, HepG2, luciferase luminescence, HepG2 viability, primary screen (AID 624349; in the data active = parasite load remaining mostly below about 12%, no sharp cut-off; inactive = mostly above about 10%;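 note: 100% = mean of DMSO negative control wells on the same plate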). Conditions: P. berghei liver stage in HepG2, luciferase luminescence, concentration not given here; parasite load remaining: stronger effect = lower value; viability: measured here: HepG2 viability without parasites.
Test [2] can be described thus: signal quenchers or enhancers, Cy5 substrate/SSB – biochemical, NIH Clinical Collection, E. coli SSB, artefact control for HCV NS3 helicase inhibitor project (AID 743268; call rule not given here). Conditions: Cy5-oligo bound E. coli SSB, fluorescence interference.
Test [3] concerns Hepatitis C virus NS3 helicase. The experiment in a line: blockers of NS3h binding to DNA – biochemical, fluorescence polarization, NIH Clinical Collection, primary screen (AID 743270; call rule not given here). Conditions: NS3 helicase binding to Cy5-dT15 DNA, stronger effect = higher value, concentration not given here. In general terms: Fluorescence polarisation rises when a labelled molecule tumbles more slowly, as on binding a larger partner.

Test [4] deals with Single-stranded DNA-binding protein (Escherichia coli (strain K12)) (UniProt P0AGE0). Nature of the test: SSB-ssDNA binding inhibitors – biochemical, fluorescence polarization, NIH Clinical Collection, counter-screen for HCV NS3 helicase inhibitor project (AID 743271; in the data active = inhibition above about 28%). Conditions: E. coli SSB-DNA binding, stronger effect = higher value, concentration not given here.
The nature of test [5]: compounds distorting NS3 helicase fluorescence signal – biochemical, NIH Clinical Collection, artefact control for HCV NS3 helicase inhibitor project (AID 743272; call rule not given here;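 note: HCV NS3 helicase with a Cy5 labelled single stranded DNA probe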). Conditions: fluorescence interference counterscreen, HCV NS3 helicase assay; stronger effect = lower value. A general note: A counterscreen serves to expose hits that act by an unwanted route or on another target.
A short description of test [6]: modulation of C. elegans fzo-1 (AID 1259413; call rule not given here;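 note: fzo-1 mutant C. elegans worms in liquid wells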). As to conditions: C. elegans fzo-1 modulator screen, mean read-out; stronger effect = higher value.
Test [7] can be described thus: viability loss with induced miR-34 in A549 – imaging, A549 dox-inducible miR-34, nuclei and caspase counts, primary screen (AID 1347080;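 active = compounds whose cell count with miR-34 switched on is under 0.7 times the count with it off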). As to conditions: A549 miR-34 inducible, Hoechst nuclei count, 48 h.
A short description of test [8]: MELAS cybrid and Rieske KO viability enhancers – cell-based, MELAS cybrids, Rieske KO mouse fibroblasts, CellTiter-Glo, primary screen (AID 1508586;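 active = mean z-score across replicates of 1.96 or higher in either the MELAS or the Rieske mutant cell line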;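 note: z relative to plate mean and SD of compound and empty wells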). Conditions: low glucose. Background: ATP-based viability assays read luminescence as a measure of living cells.
The next test has as its system F380Y. Nature of the test: BK channel mutant inhibitors and activators – cell-based, U2OS BacMam, thallium flux, beta subunits, selectivity assay, profiling panel (AID 1259406).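 Note: initial slope of Thallos dye fluorescence rise after thallium is added; log ratio against the mean of 0.3% DMSO vehicle wells on the same plate.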 Conditions: U2OS BacMam BK variants, at 30 µM.
For a further test, the system named is F380Y/beta1. The description is as above. Conditions: U2OS BacMam BK variants, at 30 µM.
The next test relates to F380Y/beta2Delta. The test is described as above. As to conditions: U2OS BacMam BK variants, at 30 µM.
A further test deals with F380Y/beta4. The test is described as above. As to conditions: U2OS BacMam BK variants, at 30 µM.
Test [9] addresses Calcium-activated potassium channel subunit alpha-1 (Homo sapiens) + Leucine-rich repeat-containing protein 26 (Homo sapiens) (UniProt Q12791+Q2I0M4). Described as above. As to conditions: U2OS BacMam BK variants, F380Y/Slo1WT/gamma1, at 30 µM.
The next test concerns R275C. The description is as above. Conditions: U2OS BacMam BK variants, at 30 µM.
The subject of the next test is R275C/beta1. Described as above. As to conditions: U2OS BacMam BK variants, at 30 µM.
The test system of the next test is R275C/beta2Delta. The test is described as above. As to conditions: U2OS BacMam BK variants, at 30 µM.
The test system of a further test is R275C/beta4. Described as above. Conditions: U2OS BacMam BK variants, at 30 µM.
A further test relates to R275C/Slo1WT/beta2. The test is described as above. Conditions: U2OS BacMam BK variants, at 30 µM.
[10] abbreviates: stronger effect = lower value, cell number ratio, induced over uninduced.
[11] abbreviates: measured here: relative caspase fold change +Dox/-Dox.
Where [12] appears, read: measured here: total cells with miR-34 induction, stronger effect = lower value.
Setting [13] is: measured here: total cells without miR-34 induction.
The mark [14] stands for this setting: MELAS cybrid survival, CellTiter-Glo 48 h, stronger effect = higher value.
[15] abbreviates: Rieske KO mouse fibroblast survival, CellTiter-Glo 72 h.

Sequence of Calcium-activated potassium channel subunit alpha-1 (Homo sapiens) + Leucine-rich repeat-containing protein 26 (Homo sapiens) (Q2I0M4 whole entry, looked up, one chain of several): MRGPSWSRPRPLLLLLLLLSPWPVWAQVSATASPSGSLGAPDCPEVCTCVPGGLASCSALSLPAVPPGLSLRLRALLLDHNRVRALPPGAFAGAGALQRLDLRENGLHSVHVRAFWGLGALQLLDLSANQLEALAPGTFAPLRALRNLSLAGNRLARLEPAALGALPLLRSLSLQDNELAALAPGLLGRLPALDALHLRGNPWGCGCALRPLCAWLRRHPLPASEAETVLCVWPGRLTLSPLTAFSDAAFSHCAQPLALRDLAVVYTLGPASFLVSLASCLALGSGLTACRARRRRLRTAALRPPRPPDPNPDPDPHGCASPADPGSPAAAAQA

As to `O=c1[nH]c(=O)n(C2CCCO2)cc1F` (stereo unspecified), the parasite load remaining in test [1] was 107% (inactive) and 21.2% (inactive). Further, in test [1], the viability was 73.5% and 76.5%. Also, the figures for the fluorescence ratio in test [2] and in test [5] were 1.08 (inactive) and 1.04 (inactive), respectively. Moreover, the inhibition was 6.73% (inactive) in [3] and 5.29% (inactive) in test [4]. The mean signal in test [6] was 283 (inactive). The fold change in [7] (setting [10]) is 0.803 (inactive) and 0.835 (inactive) and 0.463 (active); in test [7] (setting [11]), 1.28 and 1.27 and 3.72. The cell count in test [7] (setting [12]) was 7370 and 6840 and 4080; in test [7] (setting [13]), 9180 and 8190 and 8820. In addition, the z-score in [8] (setting [14]) is -0.322 (inactive) and 0.511 (inactive) and 0.255 (inactive); in [8] (setting [15]) it was -0.199 and -0.575 and -0.0895. The log fold change Tl+ flux is -0.0407 (inactive) in the test with F380Y; 0.033 (inactive) in the test on F380Y/beta1; -0.0133 (inactive) in the test with F380Y/beta2Delta; -0.0214 (inactive) in the test with F380Y/beta4; 0.0446 (inactive) in test [9]; -0.0615 (inactive) with R275C. Also, the log fold change Tl+ flux is -0.0291 (inactive) in the test on R275C/beta1, -0.0162 (inactive) in the test on R275C/beta2Delta, -0.0234 (inactive) in the test with R275C/beta4 and 0.00334 (inactive) with R275C/Slo1WT/beta2.
For the molecule `Cc1cccc(CCN2CCC(C(=O)c3ccc(NS(C)(=O)=O)cc3)CC2)n1`, in [1], the parasite load remaining is 49.2% (inactive). This molecule displayed a viability in test [1] of 75.4%. The values for the fluorescence ratio in [2] and in test [5] were 0.97 (inactive) and 0.95 (inactive), respectively. Moreover, in [3], the inhibition is -6.33% (inactive). Also, the mean signal in [6] is 229 (inactive). In addition, the fold change in [7] (setting [10]) is 0.911 (inactive) and 0.937 (inactive) and 0.845 (inactive); in test [7] (setting [11]) it was 1.08 and 1.19 and 0.815. Further, the cell count was 9110 and 5280 and 8030 in test [7] (setting [12]); 10000 and 5630 and 9500 in test [7] (setting [13]). For the same molecule, the log fold change Tl+ flux is 0.00945 (inactive) in the test on F380Y; 0.0315 (inactive) in the test with F380Y/beta1; 0.0105 (inactive) with F380Y/beta2Delta; -0.0658 (inactive) in the test on F380Y/beta4; 0.0152 (inactive) in [9]; -0.00568 (inactive) in the test on R275C. Further, the log fold change Tl+ flux in the test on R275C/beta1 was 0.0227 (inactive); in the test with R275C/beta2Delta, -0.0466 (inactive); in the test on R275C/beta4, 0.0164 (inactive); with R275C/Slo1WT/beta2, -0.028 (inactive).
For the molecule `COc1ccc(C[C@H](C)NC[C@@H](O)c2ccc(O)c(NC=O)c2)cc1`, in [1], the parasite load remaining is 66.9% (inactive). In test [1], this molecule registered a viability of 77.1%. For the same molecule, the fluorescence ratio in [2] is 1.02 (inactive); in test [5], 0.98 (inactive). Besides, the inhibition in test [3] was -9.9% (inactive); in test [4], -0.1% (inactive). In test [6], the mean signal was 235 (inactive). Further, the figures for the fold change in test [7] (setting [10]) and in test [7] (setting [11]) were 0.975 (inactive) and 0.716, respectively. For the same molecule, the results for the cell count in [7] (setting [12]) and in test [7] (setting [13]) were 8230 and 8440, respectively. Further, the values for the z-score in test [8] (setting [14]) and in test [8] (setting [15]) were -0.844 (inactive) and -0.643, respectively. Also, the log fold change Tl+ flux in the test with F380Y was -0.0497 (inactive); with F380Y/beta1, -4.2e-05 (inactive); with F380Y/beta2Delta, 0.0145 (inactive); in the test with F380Y/beta4 it was -0.0214 (inactive); in test [9], 0.0199 (inactive); in the test with R275C it was 0.00389 (inactive). Moreover, the log fold change Tl+ flux with R275C/beta1 is 0.0191 (inactive); with R275C/beta2Delta, -0.0506 (inactive); with R275C/beta4 it was 0.0483 (inactive); in the test with R275C/Slo1WT/beta2, 0.0259 (inactive).
